# This is part of a sample that, as a whole, favours compounds with a hit. Of some 83,000 tested, about 20% had one in any assay.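 Method: cells in 96-well plates; compound added at one concentration; 48 h incubation; percent growth measured; values under 10 scored active.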 A number with no mark means an inactive call. Active and inactive are the calls of the source.
# System: DU-145 prostate
# Test: NCI-60 one-dose screen, 48 h (100 = growth as untreated, 0 = no growth, -100 = all killed)
# Conditions: 10 µM unless noted
row,Compound,growth
1,O=C(Nc1ccccc1)Nc1ncnc2c1ncn2-c1ccc(Cl)cc1,96.3%
2,CC(C)c1ccc(C(=O)Nc2nc3ccc(O)c(CN(C)C)c3s2)cc1,63.1%
3,Cc1ccc(Nn2c(SCC(=O)Nc3nc(-c4ccccc4)cs3)nc(C)c2C)cc1,83.4%
4,N#CC(C#N)N=Nc1ccc(Br)cc1,38.5%
5,CCN1C(=S)N(c2ccccc2)C2C1NN=c1s/c(=C3\C(=O)N(C(C)C)c4ccccc43)c(=O)n12 (centres undefined),58%
6,CSc1nc2ccccc2cc1/C=[N+](\[O-])c1ccccc1,87.7%
7,CN1CCN(c2cc(Nc3cc(C4CC4)[nH]n3)nc(Nc3ccc(CC(=O)NCc4cccc(F)c4)cc3)n2)CC1,41.7%
8,C=CCN=c1sc2c(n1NC(=O)c1cc3ccc1CCc1ccc(cc1)CC3)C(=O)c1ccccc1C2=O,-90.7% (active)
9,Cn1cc(-c2csc(-c3cn(C(=O)OC(C)(C)C)c4ccc(Br)cc34)n2)c2ccnc(Cl)c21,68.3%
10,CSc1oc(C)nc1[P+](c1ccccc1)(c1ccccc1)c1ccccc1,57.6%
11,C=C1C(=O)O[C@H]2[C@H]1CC/C(Cn1cc(-c3ccccc3)nn1)=C\CC[C@@]1(C)O[C@@H]21,-61.8% (active)
12,O=S(=O)(c1ccccc1)n1cc2c(c1)-c1nc(Nc3ncccn3)sc1CC2,34.6%
13,Cc1[nH]c(C(=O)Nc2ccccc2OC2CCNCC2)c(Cl)c1Cl,16.4%
14,COc1ccc(-c2cc(-c3ccc(Cl)cc3)c(C#N)c(=O)n2Cc2ccc(C(=O)Nc3ccccc3N)cc2)cc1,101%
15,O=C(CN1CCCCC1)Nc1nc(-c2cc3ccccc3oc2=O)cs1,106%
16,Oc1ccc(Cl)cc1/C=N\NC(=S)N/N=C/c1cc(Cl)ccc1O,58.3%
17,COC12C=C/C(=C(/C(=O)OCc3ccncn3)C(=O)CCCCCCCCC3(OC)C=C/C(=C(/C(=O)OCc4ccncn4)C(=O)CCCCCCCC1)O3)O2,-41.8% (active)
18,COc1ccc2c(c1)N(CCO)C1=C(C(=O)OC1)C2c1cccc(F)c1 (centres undefined),10.1%
19,CC(=O)Oc1ccc(/C(=C(\C)c2ccc(Cl)cc2)c2ccc(OCCN3CCCCC3)cc2)cc1,61.9%
20,O=C(N(c1ccccc1)c1ccccc1)n1cc(I)c2nc(Cl)nc(Cl)c21,43.3%

row,Compound,growth
1,N#Cc1nc(-c2ccccc2)oc1S(=O)(=O)N1CCN(c2ccccc2)CC1,107%
2,Cc1ccc(NC(=O)c2sc3nc(C)c(Br)c(C)c3c2N)cc1,66.6%
3,O=C(CN1C(=O)S/C(=C\C(Cl)=C\c2ccccc2)C1=O)NCCc1ccc(O)cc1,18.2%
4,O=C(/C=C/c1cn(-c2ccccc2)nc1-c1ccc(Cl)cc1)c1ccc(F)cc1,88.7%
5,CCOC(=O)c1c(NC(=O)c2cccc(C(F)(F)F)c2)sc2c(CN(C)C)c(O)ccc12,72.5%
6,N#Cc1c(-c2ccccc2)cc(-c2ccc(Nc3nc(Nc4ccc(Cl)cc4)nc(Nc4ccc(Cl)cc4)n3)cc2)nc1N,34%
7,O=C(/C=C/c1cccs1)Nc1ncc(Cc2ccccc2F)s1,11.4%
8,O=S(=O)(Nc1cc(Cl)ccc1Cl)c1ccc(-c2cnc(C3CC3)o2)cc1,70.8%
9,CCOC(=O)c1ccc2c(c1)nc(-c1ccccc1)n2C1CCCCC1,105%
10,CC(=O)N1N=C(c2ccc(C(F)(F)F)c(F)c2)CC1c1[nH]c(C)c(C(=O)NCC(F)(F)F)c1C (centres undefined),85.5%
11,O=C(CN1C(=O)S/C(=C\c2ccccc2)C1=O)Nc1ncc(Cc2ccccc2Cl)s1,87%
12,COc1cc(OCc2cccc(Br)c2C)cc(OC)c1C=O,91.3%
13,COc1cc(NS(=O)(=O)c2ccc(-c3cnc(C4CC4)o3)cc2)ccc1F,23%
14,COC1=CC(c2ccc[nH]2)=N/C1=C\c1[nH]c(C)c(CC(=O)OCc2ccccc2)c1CCC(=O)OCc1ccccc1,11.8%
15,Clc1cccc(Nc2ncnc3ccc(-c4cnc5[nH]ccc5c4)cc23)c1,54%
16,COc1cc2ncnc(Nc3ccc(F)c(Cl)c3)c2cc1OCC(=O)N1CCN(c2ccccc2)CC1,62.9%
17,O=C1Nc2ccccc2/C1=C/c1nc2ccccc2c(=O)[nH]1,99.3%
18,CNc1nnc2n(-c3ccccc3)c(=O)c3cnn(-c4ccccc4)c3n12,102%
19,C=C1C(=O)O[C@H]2[C@H]1CC/C(COC(=O)c1cc3ccccc3s1)=C\CC[C@@]1(C)O[C@@H]21,-80.6% (active)

# — PubChem BioAssay (NCI)
